Data taken from PubChem BioAssay (Tox21).
The source made the active and inactive calls. Where a call stands in place of a potency, no number is given. Unless noted, calls follow the shape of the dose curve; as a rule, active = well fitted curve in the direction sought with a large enough effect in the repeat runs; inconclusive = weak or mixed curves; inactive = no such curve, though single readings can be large; an effect the other way counts as inactive or inconclusive.

What was measured:
[1] = qHTS assay to identify small molecule antagonists of the glucocorticoid receptor (GR) signaling pathway - cell viability counter screen (AID 720693); also: nearly all actives have a fitted effect of over 55% in size; also: potency is read from the fitted curve at half-maximal effect
[2] = qHTS assay for identifying genotoxic compounds that show differential cytotoxicity against isogenic chicken DT40 cell lines with known DNA damage response pathways - wild type cell line (AID 743012); also: nearly all actives have a fitted effect of over 60% in size; also: potency is read from the fitted curve at half-maximal effect
How it was run: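 Parental DNA repair-proficient DT40 cells, 300 per well, were pre-incubated ~0.5 h at 37 C/5% CO2, pin-dosed with compounds in DMSO, then incubated 40 h. Viability was read as CellTiter-Glo luminescence after 30 min at room temperature.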

[3] = qHTS assay for identifying genotoxic compounds that show differential cytotoxicity against isogenic chicken DT40 cell lines with known DNA damage response pathways - Rev3 mutant cell line (AID 743014); also: nearly all actives have a fitted effect of over 55% in size; also: potency is read from the fitted curve at half-maximal effect
[4] = qHTS assay for identifying genotoxic compounds that show differential cytotoxicity against isogenic chicken DT40 cell lines with known DNA damage response pathways - Rad54/Ku70 mutant cell line (AID 743015); also: nearly all actives have a fitted effect of over 60% in size; also: potency is read from the fitted curve at half-maximal effect
[5] = qHTS assay to identify small molecule antagonists of the androgen receptor (AR) signaling pathway - cell viability counter screen (AID 743033; also: nearly all actives have a fitted effect of over 45% in size; also: potency is read from the fitted curve at half-maximal effect)
[6] = molecular target: Androgen receptor (Homo sapiens) (UniProt P10275); assay: qHTS assay to identify small molecule agonists of the androgen receptor (AR) signaling pathway using the MDA cell line (AID 743040; also: nearly all actives have a fitted effect of over 20% in size)
Sequence of Androgen receptor (Homo sapiens) (P10275 whole entry, looked up): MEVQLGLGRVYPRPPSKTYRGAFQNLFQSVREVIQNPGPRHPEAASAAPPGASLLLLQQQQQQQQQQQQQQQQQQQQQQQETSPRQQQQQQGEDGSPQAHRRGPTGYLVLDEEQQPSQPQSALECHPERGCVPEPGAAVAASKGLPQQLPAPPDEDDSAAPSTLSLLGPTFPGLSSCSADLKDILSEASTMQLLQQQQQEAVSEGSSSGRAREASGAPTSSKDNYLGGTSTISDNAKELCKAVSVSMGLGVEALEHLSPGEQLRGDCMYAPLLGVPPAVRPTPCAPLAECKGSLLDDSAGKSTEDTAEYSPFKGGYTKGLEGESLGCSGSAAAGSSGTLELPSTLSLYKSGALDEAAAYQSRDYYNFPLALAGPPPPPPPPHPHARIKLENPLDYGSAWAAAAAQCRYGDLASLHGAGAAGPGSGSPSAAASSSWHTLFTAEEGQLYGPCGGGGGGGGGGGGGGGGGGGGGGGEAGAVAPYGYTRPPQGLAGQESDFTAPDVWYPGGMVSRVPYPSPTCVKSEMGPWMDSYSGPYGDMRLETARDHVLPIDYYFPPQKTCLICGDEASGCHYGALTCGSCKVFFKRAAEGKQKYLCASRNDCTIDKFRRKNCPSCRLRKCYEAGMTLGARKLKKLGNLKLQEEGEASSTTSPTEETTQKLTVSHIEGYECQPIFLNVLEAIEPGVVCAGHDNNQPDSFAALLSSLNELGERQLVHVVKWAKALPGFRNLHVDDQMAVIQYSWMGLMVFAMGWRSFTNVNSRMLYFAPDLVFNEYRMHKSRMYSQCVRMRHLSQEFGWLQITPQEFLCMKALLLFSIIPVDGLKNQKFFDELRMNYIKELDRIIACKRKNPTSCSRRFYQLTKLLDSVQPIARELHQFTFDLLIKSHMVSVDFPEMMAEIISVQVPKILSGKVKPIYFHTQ
How it was run: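 Cells plated, 5 h at 37C/0% CO2; compound or DMSO pinned; 16 h at 37C; ONE-Glo added; luminescence measured after 30 min at room temperature. Reporter line: MDA-kb2 with MMTV-luciferase responsive to AR and GR.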

[7] = qHTS assay to identify small molecule antagonists of the androgen receptor (AR) signaling pathway using the MDA cell line - cell viability counter screen (AID 743041; also: nearly all actives have a fitted effect of over 45% in size; also: potency is read from the fitted curve at half-maximal effect)
How it was run: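 Cells were plated at 3,000 per well and left 5 h. Compounds in DMSO were then pinned in, followed by R1881. After 16 h at 37C, CellTiter-Fluor fluorescence gave viability.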

[8] = molecular target: Androgen receptor (Homo sapiens) (UniProt P10275); assay: qHTS assay to identify small molecule antagonists of the androgen receptor (AR) signaling pathway using the MDA cell line (AID 743042; also: nearly all actives have a fitted effect of over 55% in size; also: potency is read from the fitted curve at half-maximal effect)
How it was run: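 Antagonist mode: compounds plus R1881 agonist added to MDA-kb2 AR-luc cells, incubated 16 h at 37C. Luciferase reporter luminescence quantified, with multiplexed CellTiter-Fluor readout for cell viability.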

[9] = qHTS assay to identify small molecule antagonists of the estrogen receptor alpha (ER-alpha) signaling pathway - cell viability counter screen (AID 743074; calls by dose curve;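 also: HEK293 cells carrying ER-alpha-UAS-bla reporter stimulated with 17beta-estradiol; nearly all actives have a fitted effect of over 45% in size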; also: potency is read from the fitted curve at half-maximal effect)
[10] = molecular target: Estrogen receptor (Homo sapiens) (UniProt P03372); assay: qHTS assay to identify small molecule agonists of the estrogen receptor alpha (ER-alpha) signaling pathway using the BG1 cell line (AID 743079); conditions: BG1Luc4E2 cells, ERE-luciferase agonist, 22 h; activation: at 70.3 µM (top of the series); also: nearly all actives have a fitted effect of over 20% in size
Sequence of Estrogen receptor (Homo sapiens) (P03372 whole entry, looked up): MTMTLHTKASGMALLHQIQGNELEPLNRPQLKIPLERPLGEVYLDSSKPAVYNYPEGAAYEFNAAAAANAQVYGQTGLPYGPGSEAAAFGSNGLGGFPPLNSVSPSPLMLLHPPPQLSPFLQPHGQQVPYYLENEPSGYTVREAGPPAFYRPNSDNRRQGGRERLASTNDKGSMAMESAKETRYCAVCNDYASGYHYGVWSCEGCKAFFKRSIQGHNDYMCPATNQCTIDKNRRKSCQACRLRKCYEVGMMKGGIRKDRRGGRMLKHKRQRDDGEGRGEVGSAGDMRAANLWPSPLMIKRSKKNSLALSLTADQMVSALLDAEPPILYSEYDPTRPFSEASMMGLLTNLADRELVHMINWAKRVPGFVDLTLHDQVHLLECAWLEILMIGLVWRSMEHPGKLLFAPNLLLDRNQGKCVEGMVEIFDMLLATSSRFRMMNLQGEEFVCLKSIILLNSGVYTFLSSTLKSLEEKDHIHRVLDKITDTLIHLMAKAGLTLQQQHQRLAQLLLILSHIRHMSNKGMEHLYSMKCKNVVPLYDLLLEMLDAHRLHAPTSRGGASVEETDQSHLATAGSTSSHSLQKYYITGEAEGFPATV

[11] = qHTS assay to identify small molecule antagonists of the estrogen receptor alpha (ER-alpha) signaling pathway using the BG1 cell line (AID 743080; calls by dose curve;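 also: BG1 cells stimulated with 17beta-estradiol alongside compound; nearly all actives have a fitted effect of over 25% in size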; also: potency is read from the fitted curve at half-maximal effect)
How it was run: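 Readout is ONE-Glo luminescence, taken 30 min at room temperature after reagent addition, preceded by a CellTiter-Fluor viability read; BG1-Luc-4E2 cells had received compound and 17beta-estradiol for 21.5 h at 37 C.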

[12] = qHTS assay to identify small molecule antagonists of the estrogen receptor alpha (ER-alpha) signaling pathway using the BG1 cell line - cell viability counter screen (AID 743081);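 also: compound given together with 17beta-estradiol as the ER stimulus; nearly all actives have a fitted effect of over 45% in size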; also: potency is read from the fitted curve at half-maximal effect
[13] = qHTS assay to identify small molecule antagonists of the thyroid receptor (TR) signaling pathway - cell viability counter screen (AID 743064); also: nearly all actives have a fitted effect of over 50% in size; also: potency is read from the fitted curve at half-maximal effect
How it was run: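 Fluorescence from CellTiter-Fluor, added after 23.5 h exposure at 37 °C, reported viability of GH3.TRE-Luc cells co-treated with compound and 1 nM T3. Measured in the same wells as the luciferase TR readout.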

[14] = qHTS assay to identify small molecule antagonists of the thyroid receptor (TR) signaling pathway (AID 743065); also: nearly all actives have a fitted effect of over 55% in size; also: potency is read from the fitted curve at half-maximal effect
How it was run: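 Antagonism measured as loss of luciferase signal in GH3 cells stably carrying a TRE-luciferase reporter, co-treated with compound and T3 (1 nM final) for 23.5 h at 37 C. Viability was read in the same well by CellTiter-Fluor.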

[15] = system: thyroid hormone receptor (rat, GH3 cells); assay: qHTS assay to identify small molecule agonists of the thyroid receptor (TR) signaling pathway (AID 743066; calls by dose curve)
[16] = molecular target: Estrogen receptor (Homo sapiens) (UniProt P03372); assay: qHTS assay to identify small molecule antagonists of the estrogen receptor alpha (ER-alpha) signaling pathway (AID 743069; active = well fitted curve in the direction sought with a large enough effect in the signal ratio in the repeat runs, not every such curve was filed as active; inconclusive = weak or mixed curves, or effect the other way; inactive = no such curve, though single readings can be large or run the other way; the % refers to the signal ratio; also: potency is read from the fitted curve at half-maximal effect)
How it was run: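 ER-alpha-UAS-bla GripTite HEK293 line; 2% charcoal-stripped FBS overnight; plated, 4 hr 37C/5% CO2; cpd in DMSO + 17beta-estradiol, 18 hr 37C; LiveBLAzer B/G FRET substrate 2 hr RT; fluorescence intensity.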

[17] = molecular target: Estrogen receptor (Homo sapiens) (UniProt P03372); assay: qHTS assay to identify small molecule agonists of the estrogen receptor alpha (ER-alpha) signaling pathway (AID 743075; calls by dose curve; also: potency is read from the fitted curve at half-maximal effect)
Aromatase (Homo sapiens) = Aromatase (Homo sapiens) (UniProt P11511); assay: qHTS assay to identify aromatase inhibitors (AID 743083); also: nearly all actives have a fitted effect of over 55% in size; also: potency is read from the fitted curve at half-maximal effect
Sequence of Aromatase (Homo sapiens) (P11511 whole entry, looked up): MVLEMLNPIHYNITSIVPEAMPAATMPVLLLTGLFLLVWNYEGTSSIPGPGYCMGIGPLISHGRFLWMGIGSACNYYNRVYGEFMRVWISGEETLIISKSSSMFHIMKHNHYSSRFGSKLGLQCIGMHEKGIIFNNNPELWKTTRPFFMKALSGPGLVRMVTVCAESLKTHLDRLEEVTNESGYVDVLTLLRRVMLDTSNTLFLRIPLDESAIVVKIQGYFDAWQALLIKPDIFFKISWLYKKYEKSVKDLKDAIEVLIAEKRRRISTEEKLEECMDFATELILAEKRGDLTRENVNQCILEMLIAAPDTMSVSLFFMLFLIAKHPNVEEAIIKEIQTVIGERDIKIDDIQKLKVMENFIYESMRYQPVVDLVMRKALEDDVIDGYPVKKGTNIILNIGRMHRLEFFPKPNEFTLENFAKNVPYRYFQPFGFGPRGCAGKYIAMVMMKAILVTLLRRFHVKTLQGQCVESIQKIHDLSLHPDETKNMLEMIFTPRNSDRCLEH

[18] = molecular target: Androgen receptor (Homo sapiens) (UniProt P10275); assay: qHTS assay to identify small molecule antagonists of the androgen receptor (AR) signaling pathway (AID 743035; active = well fitted inhibition curve with a large enough effect in the signal ratio in the repeat runs, not every such curve was filed as active; inconclusive = weak or mixed curves, or effect the other way; inactive = no such curve, though single readings can be large or run the other way; the % refers to the signal ratio)
How it was run: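 HEK293 cells stably carrying a UAS-driven beta-lactamase reporter (AR-UAS-bla GripTite) were plated for 4 h at 37C, then given compound and the agonist R1881 and incubated 16 h. Reporter activity was read by LiveBLAzer B/G FRET fluorescence after 2 h at room temperature.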

[19] = molecular target: Androgen receptor (Homo sapiens) (UniProt P10275); assay: qHTS assay to identify small molecule agonists of the androgen receptor (AR) signaling pathway (AID 743036; active = well fitted activation curve with a large enough effect in the signal ratio in the repeat runs, with a control signal flat, not every such curve was filed as active; inconclusive = weak or mixed curves, or effect the other way; inactive = no such curve, though single readings can be large or run the other way; the % refers to the signal ratio)
How it was run: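 Fluorescence from a beta-lactamase FRET substrate served as read-out in AR-UAS-bla GripTite HEK293 cells. Cells were treated with DMSO-dissolved compounds for 16 h at 37C, then with LiveBLAzer B/G substrate for 2 h at room temperature.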

| Compound | Potency [1] | Potency [2] | Potency [3] | Potency [4] | Potency [5] | Potency [6] | Potency [7] | Potency [8] | Potency [9] | Potency [10] | Potency [11] | Potency [12] | Potency [13] | Potency [14] | Potency [15] | Potency [16] | Potency [17] | Potency (Aromatase (Homo sapiens)) | Potency [18] | Potency [19] |
| --- | --- | --- | --- | --- | --- | --- | --- | --- | --- | --- | --- | --- | --- | --- | --- | --- | --- | --- | --- | --- |
| CCCCC(F)(F)[C@@]1(O)CC[C@H]2[C@@H](CC(=O)[C@@H]2CCCCCCC(=O)O)O1 | inactive | inactive | inactive | inactive | inactive | inactive | inactive | inactive | inactive | inactive | inactive | inactive |  |  |  |  |  |  |  |  |
| CCOC(=O)Cc1cccc(-c2cc(CCCCCCc3ccc(O[C@H]4O[C@H](COC(C)=O)[C@@H](OC(C)=O)[C@H](OC(C)=O)[C@@H]4OC(C)=O)c(-c4cccc(CC(=O)OCC)c4)c3)ccc2O[C@H]2O[C@H](COC(C)=O)[C@@H](OC(C)=O)[C@H](OC(C)=O)[C@@H]2OC(C)=O)c1 | inactive | inactive | inactive | inactive | inactive |  | inactive |  | inactive | inactive | inactive |  | inactive | inactive | inactive | inactive | inactive | inactive |  |  |
| Clc1ccc(COC(Cn2ccnc2)c2ccc(Cl)cc2Cl)c(Cl)c1 (stereo not drawn) | inactive | 10.1 µM (active) | 11.4 µM (active) | 10.1 µM (active) | inactive | inactive | inactive | inactive | inactive | inactive | inactive | inactive |  |  |  | inactive | inactive |  |  |  |
| C/C=C1\NC(=O)[C@H]2CSSCC/C=C/[C@H](CC(=O)N[C@H](C(C)C)C(=O)N2)OC(=O)C(C(C)C)NC1=O (stereo partly drawn) | 2.39 µM (active) | 0.0013 µM (active) | 0.0012 µM (active) | 0.0017 µM (active) | 4.77 µM (active) | inactive | 7.5 µM (active) | inactive | 6.74 µM (active) |  | 0.0531 µM (active) |  | 0.0119 µM (active) | 0.0168 µM (active) |  |  | 15.1 µM [inconclusive] (active) | 0.0094 µM (active) |  |  |
| CC(=O)Nc1ccc(OC(=O)c2ccccc2O)cc1 | inactive | inactive | inactive | inactive | inactive | inactive |  | inactive | inactive |  |  | inactive | inactive | inactive | inactive |  |  | inactive | inactive |  |
| CC1=C[C@H](O)CC(C)(C)[C@H]1/C=C/C(C)=C/C=C/C(C)=C/C=C/C=C(C)/C=C/C=C(C)/C=C/C1=C(C)C[C@@H](O)CC1(C)C | inactive | 11.9 µM (active) | 18.8 µM (active) | 21.1 µM (active) | inactive | inactive | inactive |  | inactive |  |  |  | 23.7 µM (active) |  |  |  |  | inactive |  | inactive |
| O=C(O)COc1ccc(CCNS(=O)(=O)c2ccccc2)s1 | inactive | inactive | inactive | inactive | inactive |  | inactive |  | inactive | inactive | inactive | inactive | inactive | inactive | inactive | inactive | inactive | inactive |  |  |
| CO[C@H]1C[C@@H]2CC[C@@H](C)[C@@](O)(O2)C(=O)C(=O)N2CCCC[C@H]2C(=O)O[C@H]([C@H](C)C[C@@H]2CC[C@@H](OCCO)[C@H](OC)C2)CC(=O)[C@H](C)/C=C(\C)[C@@H](O)[C@@H](OC)C(=O)[C@H](C)C[C@H](C)/C=C/C=C/C=C/1C | 23.9 µM (active) | 0.0094 µM (active) | 0.0075 µM (active) | 0.0168 µM (active) | inactive | inactive |  | 23.7 µM (active) |  | inactive | 0.0047 µM (active) | 21.1 µM (active) | 3.76 µM (active) | 0.0027 µM (active) | inactive |  |  |  |  |  |
| C=C[C@]1(C)C[C@@H](OC(=O)CSCCN(CC)CC)[C@]2(C)[C@H](C)CC[C@]3(CCC(=O)[C@H]32)[C@@H](C)[C@@H]1O | inactive | 5.31 µM (active) | 5.96 µM (active) | 6.68 µM (active) | inactive |  | inactive |  | inactive | inactive | inactive | 10.6 µM (active) | 10.6 µM (active) | 23.7 µM (active) | inactive | inactive | inactive | inactive |  |  |
| NC(N)=NCC1COc2ccccc2O1 (stereo not drawn) | inactive | inactive | inactive | inactive | inactive |  | inactive |  | inactive | inactive | inactive |  | inactive | inactive | inactive | inactive | inactive | inactive |  |  |
| COC(F)(F)C(Cl)Cl | inactive | inactive | inactive | inactive | inactive | inactive | inactive | inactive | inactive | inactive | inactive | inactive |  |  |  | inactive | inactive | inactive |  | inactive |
| Cc1cccc(C)c1Nc1ncccc1C(=O)O | inactive | inactive | inactive | inactive | inactive | inactive | inactive | inactive | inactive |  |  | inactive | inactive |  | inactive | inactive | inactive | inactive |  |  |
| O=C1NCCN1c1ncc([N+](=O)[O-])s1 | inactive | inactive | inactive | inactive | inactive |  | inactive |  | inactive | inactive | inactive | inactive | inactive | inactive | inactive | inactive | inactive | inactive |  |  |
| CC1(C)S[C@@H]2[C@H](NC(=O)[C@H](N)c3ccccc3)C(=O)N2[C@H]1C(=O)OCOC(=O)[C@@H]1N2C(=O)C[C@H]2S(=O)(=O)C1(C)C | inactive | inactive | inactive | inactive | inactive |  | inactive |  | inactive | inactive | inactive | inactive | inactive | inactive | inactive | 13.4 µM [inconclusive] (active) | inactive | inactive |  |  |
